Here are results for 21 compounds from PubChem BioAssay (EPA / NIEHS).

What is called AC50 is the concentration giving half of the maximal activity seen.

Activity calls are given as the source filed them. The calls were made as follows: active = hit-call score of the fitted dose curve at least 0.9, where 1 is the maximum; inactive = score below 0.9.

Read-out in test [1]: Interleukin-8 (IL8), CXCL8 (gene 3576)
Nature of the test: BSK_CASM3C_IL8: BioMAP Diversity Plus: CASM3C Assay for Interleukin-8 (IL8) Biomarker Activity (AID 2283042).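 Also: IL-8 protein level quantified by ELISA.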 The settings on record: primary human coronary artery smooth muscle cells; actives raise or lower the signal.

Read-out in test [2]: Human Leukocyte Antigen - DR isotype (HLADR), HLA-DRA (gene 3122)
The experiment in a line: BSK_CASM3C_HLADR: BioMAP Diversity Plus: CASM3C Assay for Human Leukocyte Antigen - DR isotype (HLADR) Biomarker Activity (AID 2283043).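 Also: cell-surface HLA-DR protein level quantified by ELISA.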 The note with it: primary human coronary artery smooth muscle cells; actives raise or lower the signal.

Read-out in test [3]: Macrophage colony-stimulating factor (MCSF), CSF1 (gene 1435)
Nature of the test: BSK_CASM3C_MCSF: BioMAP Diversity Plus: CASM3C Assay for Macrophage colony-stimulating factor (MCSF) Biomarker Activity (AID 2283044).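 Also: M-CSF protein amount quantified by ELISA after 24 h exposure.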 The note with it: primary human coronary artery smooth muscle cells; actives raise or lower the signal.

Read-out in test [4]: Low-density lipoprotein receptor (LDLR), LDLR (gene 3949)
The experiment in a line: BSK_CASM3C_LDLR: BioMAP Diversity Plus: CASM3C Assay for Low-density lipoprotein receptor (LDLR) Biomarker Activity (AID 2283045).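 Also: LDLR protein level on the cell surface quantified by ELISA.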 The note with it: primary human coronary artery smooth muscle cells; actives raise or lower the signal.

Read-out in test [5]: Monocyte Chemoattractant Protein-1 (MCP1), CCL2 (gene 6347)
The experiment in a line: BSK_CASM3C_MCP1: BioMAP Diversity Plus: CASM3C Assay for Monocyte Chemoattractant Protein-1 (MCP1) Biomarker Activity (AID 2283046).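 Also: MCP-1 level quantified by ELISA 24 h after dosing.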 The settings on record: primary human coronary artery smooth muscle cells; actives raise or lower the signal.

The nature of test [6]: BSK_CASM3C_Proliferation: Cell Proliferation Assessment in the BioMAP Diversity Plus: CASM3C Assay (AID 2283047).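 Also: sulforhodamine B total protein stain as relative cell number at 560 nm; sub-confluent cells exposed 48 h before staining; fitted both ways against DMSO so gain or loss of cell number.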 The note with it: primary human coronary artery smooth muscle cells.
Read-out in test [7]: Monokine induced gamma interferon (MIG), CXCL9 (gene 4283)
Nature of the test: BSK_CASM3C_MIG: BioMAP Diversity Plus: CASM3C Assay for Monokine induced gamma interferon (MIG) Biomarker Activity (AID 2283048).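 Also: MIG protein level measured by ELISA.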 The note with it: primary human coronary artery smooth muscle cells; actives raise or lower the signal.

Read-out in test [8]: serum amyloid A (SAA), SAA1 (gene 6288)
Nature of the test: BSK_CASM3C_SAA: BioMAP Diversity Plus: CASM3C Assay for serum amyloid A (SAA) Biomarker Activity (AID 2283049).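 Also: SAA protein level quantified by ELISA.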 The note with it: primary human coronary artery smooth muscle cells; actives raise or lower the signal.

Test [9] is described as follows: BSK_CASM3C_SRB: Viability Assessment in the BioMAP Diversity Plus: CASM3C Assay (AID 2283050).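 Also: total protein by SRB staining as cytotoxicity measure in parallel cultures; cells exposed to compound for 24 h.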 The note with it: primary human coronary artery smooth muscle cells.
Read-out in test [10]: Thrombomodulin, THBD (gene 7056)
The experiment in a line: BSK_CASM3C_Thrombomodulin: BioMAP Diversity Plus: CASM3C Assay for Thrombomodulin Biomarker Activity (AID 2283051).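 Also: thrombomodulin protein level measured by ELISA 24 h after dosing.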 The settings on record: primary human coronary artery smooth muscle cells; actives raise or lower the signal.

On to `CCCCC(CC)COC(=O)CCCCCCCCC(=O)OCC(CC)CCCC` (stereo not given), for which the outcome in test [1], in [2], in test [3], in test [4], in [5] and in test [7] was inactive. The result in [8], in test [9] and in [10] was inactive. The AC50 in test [6] is 7.33 µM (active).
For `COC(=O)c1ccccc1O`, the result in test [1], in [2], in [3], in [4], in test [5] and in test [6] was inactive. Moreover, the outcome in test [7], in [8], in [9] and in test [10] was inactive.
Turning to `CCOCCO`, the outcome in test [1], in test [2], in test [3], in test [4], in [5] and in test [6] was inactive. Also, the outcome in test [7], in test [8], in [9] and in test [10] was inactive.
As for `CC(=O)OCCC(C)C`, the result in test [1], in test [2], in test [3], in test [4], in [5] and in test [6] was inactive. Further, the result in test [7], in [8], in test [9] and in [10] was inactive.
As for `CC(C)CCO`, the outcome in test [1], in test [2], in [3], in [4], in test [5] and in [6] was inactive. Besides, the result in test [7], in test [8], in test [9] and in [10] was inactive.
As for `CCn1nc(Cc2ccccc2)cc1C1CCN(C[C@H]2C[C@H](N(C)[C@@H](C(=O)O)C(C)C)C[C@@H]2c2cccc(F)c2)CC1`, the outcome in [1], in [2], in test [3], in test [4], in [5] and in test [6] was inactive. The outcome in test [7], in [8], in test [9] and in test [10] was inactive.
Consider `O=C(O)CCN(C1(C(=O)NO)CCCC1)S(=O)(=O)c1ccc(Oc2ccc(F)cc2)cc1`, for which the result in test [1], in test [2], in test [3], in test [4], in [5] and in test [6] was inactive. In addition, the outcome in [7], in [8], in test [9] and in test [10] was inactive.
In the case of `CC(C)CC(C)(O)C#CC(C)(O)CC(C)C` (stereo not given), the outcome in test [1], in test [2], in test [3], in test [4], in test [5] and in test [6] was inactive. Further, the outcome in [7], in test [8], in [9] and in test [10] was inactive.
As for `Clc1nc(Cl)c(Cl)c(Cl)c1Cl`, the outcome in test [1], in test [2], in [3], in test [4], in test [5] and in [6] was inactive. The outcome in test [7], in test [8], in test [9] and in [10] was inactive.
With `CC[C@H]1CC[C@H](NCc2cc3c(cc2OC)[C@H]2C[C@H]2C(=O)N3C)[C@H](c2ccccc2)N1`, the result in [1], in [2], in test [3], in test [4], in [5] and in test [7] was inactive. The outcome in test [8], in test [9] and in test [10] was inactive. Further, in test [6], the AC50 was 7.17 µM (active).
Consider `Cc1ccc(S(=O)(=O)O)cc1C`, for which the result in test [1], in [2], in test [3], in [4], in [5] and in [6] was inactive. For the same compound, the outcome in [7], in [8], in test [9] and in test [10] was inactive.
As for `CCOCCOCCOCCO`, the result in test [1], in test [2], in test [3], in test [4], in test [5] and in test [6] was inactive. Further, the result in test [7], in [8], in test [9] and in [10] was inactive.
For `CNS(=O)(=O)c1cc(C(=O)N2CCC(CCN3C4CCC3CC(n3c(C)nc5ccccc53)C4)(c3cccc(F)c3)CC2)c(Cl)cc1F` (stereo not given), the result in test [1], in test [3], in [5], in test [7], in test [8] and in test [9] was inactive. In addition, in test [10], the outcome was inactive. Besides, the values for the AC50 in [2], in test [4] and in test [6] were 28.5 µM (active), 5.4 µM (active) and 13.5 µM (active), respectively.
Turning to `CCCCCCCCCCCCCCCO`, the result in test [1], in test [2], in test [3], in test [5], in [7] and in test [8] was inactive. The result in [9] and in test [10] was inactive. Besides, the values for the AC50 in [4] and in [6] were 31.9 µM (active) and 20 µM (active), respectively.
On to `CCCC(=O)OCC`, for which the result in test [1], in test [2], in test [3], in [4], in [5] and in [6] was inactive. The outcome in test [7], in [8], in test [9] and in test [10] was inactive.
As for `COc1ccc2sc(C(=O)Nc3nnn[nH]3)c(OC(C)C)c2c1`, the AC50 in test [1] was 29.4 µM (active); in test [2] it was 13.3 µM (active); in [3] it was 19.9 µM (active); in [5], 15.8 µM (active); in test [6], 11.1 µM (active); in test [8] it was 19.9 µM (active). The AC50 is 15.5 µM (active) in test [9] and 8.49 µM (active) in test [10]. Also, the result in test [4] and in test [7] was inactive.
Turning to `CC(C)=CCCC(C)CCO` (stereo not given), the result in [1], in [2], in test [3], in [4], in test [5] and in test [6] was inactive. Further, the outcome in test [7], in test [8], in test [9] and in test [10] was inactive.
In the case of `Cn1c(=O)cc(Oc2ccc(F)cc2F)c2cnc(NCC(C)(C)O)nc21`, the AC50 in [1] is 3.16 µM (active); in test [2], 1.42 µM (active); in [8], 3.97 µM (active). Moreover, the result in [3], in test [4], in test [5], in test [6], in test [7] and in [9] was inactive. In addition, the result in [10] was inactive.
As for `O=C(O)CC(O)C(=O)O` (stereo not given), the outcome in test [1], in [2], in [3], in [4], in [5] and in test [6] was inactive. Moreover, the outcome in test [7], in test [8], in [9] and in test [10] was inactive.
In the case of `CC(C)(O)c1coc(S(=O)(=O)NC(=O)Nc2c3c(cc4c2CCC4)CCC3)c1`, the result in test [1], in test [2], in test [3], in test [4], in test [5] and in test [6] was inactive. The outcome in test [7], in test [8], in [9] and in test [10] was inactive.
Take `O=C1CCCCCN1`: the result in test [1], in test [2], in [3], in test [4], in [5] and in test [6] was inactive. Also, the outcome in [7], in test [8], in [9] and in [10] was inactive.
